High-throughput results as filed in PubChem.
Only a selection was taken, and hits are over-represented in it overall.
CHX counter: counter-screen for Shiga toxin inhibitors: cycloheximide protein synthesis inhibition | cell reporter, cycloheximide protein synthesis inhibition counterscreen | max response, % | 12% of 300,000 active; in the data active = max response mostly above about 13%, no sharp cut-off; inactive = mostly below about 14%; also: read at 38.3 µM for the half of the compounds with a filed dose; 0% is about no effect
LmPK inh: blocks Leishmania mexicana pyruvate kinase activity. Q27686. purified LmPK, Kinase-Glo ATP luminescence, 1 h. Potency, µM (highest dose often 57.5 µM), for inactives: at the highest dose activity change, negative = inhibition, usual class: inhibitors. 0.37% of 290,000 active; also: potency is read from the fitted curve at half-maximal effect; % is scaled to controls: 0 for no effect and ±100 for the full control effect
Target sequence (Q27686 whole entry, looked up): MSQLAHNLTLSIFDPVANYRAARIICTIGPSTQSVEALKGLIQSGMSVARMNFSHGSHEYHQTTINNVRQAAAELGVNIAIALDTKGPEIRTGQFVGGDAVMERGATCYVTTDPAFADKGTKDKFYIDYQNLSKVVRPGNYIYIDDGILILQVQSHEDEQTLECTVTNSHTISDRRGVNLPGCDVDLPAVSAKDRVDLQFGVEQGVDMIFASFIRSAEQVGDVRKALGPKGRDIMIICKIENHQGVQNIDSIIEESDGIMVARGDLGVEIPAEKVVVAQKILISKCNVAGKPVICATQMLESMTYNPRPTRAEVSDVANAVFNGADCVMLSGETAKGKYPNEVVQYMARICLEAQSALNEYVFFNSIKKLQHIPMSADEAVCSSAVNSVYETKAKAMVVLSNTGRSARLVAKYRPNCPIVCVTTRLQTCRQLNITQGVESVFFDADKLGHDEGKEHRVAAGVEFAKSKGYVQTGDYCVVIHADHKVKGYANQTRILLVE
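Screened at intermediate enzyme activity to detect both inhibitors and activators: LmPK at 0.1 nM, with a 0.5 nM enzyme column as activation reference. PEP 0.5 mM, ADP 0.1 mM; ATP detected by luminescence after 1 h.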
TbPYK inhibitor: T. brucei pyruvate kinase inhibition. TbPYK enzyme, Kinase-Glo Plus ATP luminescence, 45 min. Potency, µM (titrated, usually from 76.8 µM), for inactives: at the highest dose activity, negative = inhibition, usual class: inhibitors. 0.12% of 410,000 active. Q57TT1; also: potency is read from the fitted curve at half-maximal effect; % is scaled to controls: 0 for no effect and ±100 for the full control effect; nearly all actives have a fitted effect of over 50% in size
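Enzyme and substrate buffer are dispensed first and compound is pin-transferred. ADP at 130 uM final then starts the reaction, which runs 45 min at room temperature. Detection reagent is added for 10 min before luminescence is imaged.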
FBPA Giardia inh: inhibitors of Giardia lamblia fructose-1,6-bisphosphate aldolase; purified Giardia FBPA; Potency, µM (doses to about 59.6 µM), for inactives: top-dose activity, negative = inhibition, actives largely listed as inhibitors; 0.71% of 290,000 active; A8B2U2; also: potency is read from the fitted curve at half-maximal effect; % is scaled to controls: 0 for no effect and ±100 for the full control effect; nearly all actives have a fitted effect of over 55% in size
Target sequence (A8B2U2 whole entry, looked up): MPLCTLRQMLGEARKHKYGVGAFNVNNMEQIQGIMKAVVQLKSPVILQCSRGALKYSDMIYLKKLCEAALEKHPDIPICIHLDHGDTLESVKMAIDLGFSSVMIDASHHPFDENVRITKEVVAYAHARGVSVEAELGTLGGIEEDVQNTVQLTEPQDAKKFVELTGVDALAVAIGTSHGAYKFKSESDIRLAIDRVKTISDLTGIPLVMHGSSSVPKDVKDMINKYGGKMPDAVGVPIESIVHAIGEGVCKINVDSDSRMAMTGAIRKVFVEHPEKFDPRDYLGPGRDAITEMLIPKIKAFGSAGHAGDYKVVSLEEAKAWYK
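40 nM FBPA preincubated 10 min at RT with compound (up to 57.5 uM final), then substrate plus GAPDH/TPI/NAD/arsenate coupling and diaphorase/resazurin added. Fluorescence read after 20 min at RT, 525/598 nm.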
Shiga inhibitor: blocks Shiga toxin action in Vero cells. Vero cells, Shiga toxin protein synthesis inhibition reporter. inhibition, % at 38.7 µM. 9.2% of 290,000 active; in the data active = inhibition mostly above about 28%, no sharp cut-off; inactive = mostly below about 43%; also: 0% is about no effect
RE007 growth inh: less growth of the S. pombe RE007 Vpr strain | S. pombe RE007 Vpr strain, BacTiter-Glo ATP luminescence, 24 h | Potency, µM (top dose mostly 92.2 µM), inactives show top-dose activity change, negative = less growth, usual class: inhibitors | 0.21% of 360,000 active | AID 651644; active = well fitted falling curve with a large enough effect; inconclusive = small, poorly fitted or top-dose-only effect; inactive = no such curve, though single readings can be large or run the other way; also: potency is read from the fitted curve at half-maximal effect; % is scaled to controls: 0 for no effect and ±100 for the full control effect; nearly all actives have a fitted effect of over 50% in size
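Fission yeast RE007 carrying one integrated HIV-1 vpr copy, seeded at OD 0.01 in PMG+AL medium with 23 nL pinned compound. Grown 24 h at 30 degrees; viability read by BacTiter-Glo luminescence after 5 min.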
* marks the source's active call; other numbers are inactive results; ? = inconclusive; nt = not tested or not shown; + = active, no number; [ ] = dose if it differs, or a comment. Unless noted, calls follow the shape of the dose curve; as a rule, active = well fitted curve in the direction sought with a large enough effect; inconclusive = small, poorly fitted or top-dose-only effect, or another doubt; inactive = no such curve, though single readings can be large; an effect the other way counts as inactive or inconclusive.

SMILES | CHX counter | LmPK inh | TbPYK inhibitor | FBPA Giardia inh | Shiga inhibitor | RE007 growth inh
COc1ccc(N=C2SC(CC(=O)Nc3ccccc3)C(=O)N2Cc2ccco2)cc1 (stereo unspecified) | 9.3 | -2.8% | -2.5% | -8.0% | 39.4* | 7.6%
CN(C(=O)c1ccco1)c1nc(CC(=O)Nc2ccccc2)cs1 | 17.6 | -11.8% | -25.2% | 1.4% | + | 40.6%
CCc1ccc(OCc2ccccc2C(=O)Nc2ccc3nc(C)cc(N)c3c2)cc1 | 26.7 | nt | nt | 0.9% | 34.9* | nt
CN(CCCn1ccc(NC(=O)OCc2ccccc2)nc1=O)Cc1ccco1 | nt | nt | -2.7% | nt | nt | -27.7%
CCn1cc2nc(SCC(=O)Nc3cc(OC)cc(OC)c3)n(Cc3ccc(Cl)cc3)c(=O)c2n1 | nt | nt | 5.0% | nt | nt | nt
COc1ccc(OC)c(NC(=O)c2nnn(CC(=O)Nc3ccc(C(C)C)cc3)c2N)c1 | nt | nt | 1.5% | nt | nt | nt
O=C(CSc1nc(-c2ccccc2Cl)ns1)NCc1ccc2c(c1)OCO2 | -1.3 | 1.5% | 3.5% | -2.3% | -11.0 | -12.7%
COc1cc(C(=O)Nc2ccc3c(c2)OCCO3)ccc1OC(C)C | 44.3* | -6.6% | -0.9% | 5.1% | + | 31.5%
CC(C)CN1CCC(=O)N(C(CSc2ccc(Br)cc2)c2ccccc2)CC1 (stereo unspecified) | 32.3 | nt | nt | 12.5% | 24.8 | nt
COCCN(C(=O)c1ccco1)c1nnc(-c2ccc(F)cc2)s1 | 23.4* | -3.4% | -2.7% | -6.4% | 44.4 | 15.0%
C/C(=N/NC(=O)c1ccc(C(C)(C)C)cc1)c1ccccn1 | nt | nt | -2.8% | nt | nt | ?
Cc1ccc(CNCCc2ccccc2F)cc1 | 13.6* | -1.0% | 31.4% | 0.3% | 39.8 | -4.7%
CCCCCCn1c(-c2cccs2)n[nH]c1=S | -4.3 | -29.2% | 2.82µM* | 0.2% | -5.1 | -9.2%
O=C(Nc1ccc(F)cc1F)c1ccc2c(c1)OCCO2 | 29.4* | ? | -10.1% | 3.7% | 83.2* | -6.5%
CC(=O)C1=C(C)Nc2ncnn2C1c1ccc(Br)cc1 (stereo unspecified) | 4.9 | -2.0% | 4.4% | 17.3% | 18.8 | 1.0%
Cc1cc(C(=O)COC(=O)CNC(=O)c2ccco2)c(C)n1Cc1ccco1 | 10.7 | -2.8% | 5.2% | 0.6% | 12.4 | nt
Cn1c(SCC(=O)Nc2nccs2)nnc1C12CC3CC(CC(C3)C1)C2 | 26.6* | -0.9% | -3.1% | 11.9% | 36.5 | 18.4%
Cc1csc(NC(=O)CSc2nccn2C)n1 | 28.6* | 0.1% | 0.4% | ? | 30.2 | 3.3%
COc1ccc(NC(=O)C/C(C)=N/NC(=O)c2cnccn2)c(OC)c1 | 36.9* | -1.9% | 1.1% | -8.6% | 33.8 | 2.8%
C=C1C(=O)O[C@H]2[C@H]1[C@H](OC(=O)/C(C)=C\C)C[C@]1(CO1)[C@@H]1[C@H](OC(C)=O)C=C(C)[C@]21O | nt | nt | -8.8% | nt | nt | 7.3%
CCOc1ccc(CCN2C(=O)C(=O)N([C@@H](CC(C)C)CN3CCC[C@H]3CN3C(=O)C(=O)NC[C@@H]3Cc3ccccc3)C[C@@H]2Cc2ccccc2)cc1 | nt | nt | 6.2% | nt | nt | 6.4%
CCCCCOC(=O)NCC(O)c1ccccc1 (stereo unspecified) | 67.8* | -0.1% | -3.0% | 6.0% | 85.9* | -16.7%
Cc1ccc(NC(=O)COC(=O)c2ccccc2Cl)cc1S(=O)(=O)N(C)C | 32.1* | 14.6% | -4.6% | -7.9% | 70.8* | 9.4%
COc1cc(/C=N/NC(=O)c2nc(C)cc(C)n2)ccc1O | 16.7* | -4.0% | -11.1% | -3.9% | 48.2 | 4.3%
CC(C)Oc1ccc(OCCNC2CCCC2)cc1 | 19.0 | -4.5% | -4.8% | -6.5% | 73.7* | 17.7%
SMILES | CHX counter | LmPK inh | TbPYK inhibitor | FBPA Giardia inh | Shiga inhibitor | RE007 growth inh
COc1ccc([C@@H](C)C(=O)c2ccc(O)cc2O)cc1 | nt | nt | nt | 0.9% | nt | nt
COc1ccccc1C(=O)Nc1ccc(NC(=O)c2cccs2)cc1 | nt | nt | -6.0% | nt | nt | nt
O=C(Nc1ccc(CN2CCCCC2)cc1)c1cccc(F)c1 | 31.4* | 1.7% | -4.3% | -0.4% | 39.5* | 1.4%
O=C(c1cncc(Br)c1)N1CCN(S(=O)(=O)c2ccc3ccccc3c2)CC1 | nt | nt | 3.2% | nt | nt | 1.2%
O=C(Cc1ccccc1)Nc1ccc(C(=O)NCc2ccccc2)cc1 | 5.2 | 0.6% | 4.0% | 1.5% | 9.6 | 6.7%
CC(C)OC(=O)c1ccc(Cn2nnc3ccccc3c2=O)cc1 | 26.7* | 2.9% | -0.6% | -0.8% | 89.4* | 1.6%
COc1cccc(C2NC(=O)c3ccccc3O2)c1OC (stereo unspecified) | -6.1 | 1.6% | 2.6% | -25.8% | -8.0 | 3.5%
O=C(Nc1nc2ccc(F)cc2s1)c1cccc(S(=O)(=O)N2CCc3ccccc32)c1 | 24.4* | -1.5% | -2.1% | 1.7% | 35.3 | 5.0%
COc1ccc(OC)c(S(=O)(=O)NCC(c2cccs2)S(=O)(=O)c2ccc(F)cc2)c1 (stereo unspecified) | nt | nt | 1.8% | nt | nt | nt
Oc1ccccc1CNc1nccs1 | -1.8 | -3.8% | 1.8% | 3.3% | 17.7 | -2.2%
Fc1ccc(CSc2nnc3ccccn23)c(Cl)c1 | 44.5* | -0.2% | -5.2% | -2.9% | 95.9* | -0.6%
O=C(NN1C(=O)c2ccccc2C1=O)c1ccc2c(c1)C(=O)N(CC1CCCO1)C2=O (stereo unspecified) | 19.3* | 6.0% | 4.2% | 3.4% | 44.4* | 0.2%
COc1cccc(C2=NO[C@@H]3C(=O)N(c4ccc5c(c4)OCCO5)C(=O)[C@H]23)c1OC | 66.0* | 0.9% | 1.4% | ? | 109.1* | 0.2%
CCOC(=O)C1=CC2(CC)CCCN3CCc4c(n1c1ccccc41)C32 (stereo unspecified) | nt | nt | nt | -2.2% | nt | nt
CCNC(=O)COc1ccc(CC)cc1 | 25.1* | -5.4% | -3.1% | 0.2% | 46.3* | -8.7%
Cc1c(C(=O)Nc2ccc(Oc3ccccc3)cc2)sc2nc3n(c(=O)c12)CCC3 | -2.6 | -4.3% | -4.5% | 0.2% | -17.3 | 20.6%
c1ccc(CSc2nc3ncccn3n2)cc1 | nt | nt | -8.1% | nt | nt | 1.1%
COC(=O)c1cc(C)sc1NC(=O)CCc1ccccc1 | -2.5 | 4.8% | -10.1% | 5.2% | nt | 0.5%
COc1cccc(C2=NOC(C(=O)NC(C)C)C2)c1 (stereo unspecified) | -3.1 | -2.8% | 3.0% | 8.0% | 25.1 | 2.1%
N/C(=N\OC(=O)CCCc1ccccc1)c1ccc(Br)cc1 | 11.2 | -11.3% | 8.9% | nt | -22.6 | -12.2%
C/C(=N\Nc1ccccn1)c1ccc(N2CCOCC2)cc1 | 41.5* | -0.1% | -4.3% | -17.9% | 115.9* | -13.0%
O=C(/C=C/c1ccc(O)c(O)c1)OC1C(O)CC(OC(=O)/C=C/c2ccc(O)c(O)c2)(C(=O)O)CC1O (stereo unspecified) | 13.4 | 2µM* | ? | -25.3% | 1.4 | 2.6%
